PubChem BioAssay (Tox21)
“And” between values parts separate entries of the source, which are not always exact repeats. Equal values may be shown once. Records with an inconclusive call do not appear. A call without a number means that no potency is given here. Some compounds were tested as several samples or in several runs, with calls that do not always agree. The source made the active and inactive calls. Calls come from the whole dose curve; as a rule, active = well fitted activation curve with a large enough effect in the repeat runs; inconclusive = weak or mixed curves; inactive = flat fitted curve, though single readings scatter.

Experiment: A CellTox Green Cytotoxicity Assay to monitor cytotoxicity in HEK293 cells - 8 hour (AID 1224884); note: nearly all actives have a fitted effect of over 35% in size
Details: CellTox Green fluorescence; series mostly up to 76.8 µM
Source text: National Center for Advancing Translational Sciences [NCATS]
NIH Chemical Genomics Center [NCGC]
U.S. Environmental Protection Agency [EPA]
National Institutes of Environmental Health Sciences [NIEHS]
National Toxicology Program [NTP]
Cell-based models are critical for drug discovery. Determining the natural cytotoxic effects resulting from test compounds is an essential research activity. A CellTox Green Cytotoxicity Assay to monitor cytotoxicity in real time of continues cell culture during 40 hours of the compound treatment was used to screen Tox21 10K library compounds in Hek293 cells. CellTox Green Cytotoxicity Assay is a nonlytic, homogeneous, biofluorescent method to measure cytotoxicity in cell culture after experimental manipulation. The assay system uses a proprietary asymmetric cyanine dye that is excluded from viable cells but preferentially stains the dead cell's DNA. […] Viable cells produce no appreciable increases in fluorescence. Therefore, the fluorescence signal produced by the binding interaction with dead cell DNA is proportional to cytotoxicity.
The mixture of Hek293 cell suspension and reagents were dispensed at 600cells/6 ul/well in 1536-well tissue culture treated black solid bottom plates using a Multidrop dispenser. After the assay plates were incubated at a 37 C/5% CO2 incubator for 5 hours, 23 nL of compounds dissolved in DMSO, positive and negative controls was transferred to the assay plate by a pintool work station. The plates were incubated at 37 C for 40 hours. The fluorescence intensity were measured at 0h, 8h, 16h, 24h, 32h and 40h time points using ViewLux plate reader during compound treatment.
Potency is the fitted concentration of half-maximal effect.

SMILES	Potency
COc1nc(C)nc(Cl)c1NC1=NCCN1	inactive
Cc1occc(=O)c1OC(=O)C(C)C	inactive
CC[C@H]1CN2CCc3cc(OC)c(OC)cc3[C@@H]2C[C@@H]1C[C@H]1NCCc2cc(OC)c(OC)cc21	inactive
O=C(Oc1ccccc1)c1ccccc1O	inactive
OCCN1CCNCC1	inactive
CCC(C)(Oc1ccc(C2(c3ccc(OC(C)(CC)C(=O)O)cc3)CCCCC2)cc1)C(=O)O (stereo not given)	inactive
O=C1NCC2(CCN(CCc3ccccc3)CC2)O1	inactive
O=C1CC2(CCCC2)CC(=O)N1CCCCN1CCN(c2ncccn2)CC1	inactive
CC(C)(O)CCC(C)(C)O	inactive
CCn1c2ccccc2c2cc(N)ccc21	inactive
CCCCOCCOC(=O)c1ccccc1C(=O)OCCOCCCC	inactive
O=Cc1ccc(Cl)cc1	inactive
CCCCN(CCO)CCCC	inactive
Nc1cc(S(=O)(=O)O)cc2cc(S(=O)(=O)O)cc(O)c12	inactive
COC(=O)c1cccc(C(=O)OC)c1	inactive and 43.6 µM (active)
O=C(Nc1ccccc1SSc1ccccc1NC(=O)c1ccccc1)c1ccccc1	inactive
O=C(O)CCc1ccccc1	inactive
CCN(CC)c1ccc2c(C)cc(=O)oc2c1	inactive
CCCNC(C)C(=O)Nc1ccccc1C (stereo not given)	inactive
COC(=O)[C@H]1[C@H]2C[C@@H]3c4[nH]c5cc(OC)ccc5c4CCN3C[C@H]2C[C@@H](OC(=O)c2cc(OC)c(OC)c(OC)c2)[C@@H]1OC	inactive

SMILES	Potency
O=C1Nc2ccccc2C1(c1ccc(O)cc1)c1ccc(O)cc1	inactive
CC(C)(C)NC(=O)[C@@H]1CN(Cc2cccnc2)CCN1C[C@@H](O)C[C@@H](Cc1ccccc1)C(=O)N[C@H]1c2ccccc2C[C@H]1O	inactive
CC(C(O)c1ccc(O)cc1)N1CCC(Cc2ccccc2)CC1 (stereo not given)	inactive
CCCCC/C=C/CC1CC(=O)OC1=O (stereo not given)	inactive
CCC(C)(C)C(=O)O[C@H]1C[C@@H](C)C=C2C=C[C@H](C)[C@H](CC[C@@H]3C[C@@H](O)CC(=O)O3)[C@H]21	inactive
CC1COC(=O)O1 (stereo not given)	inactive
C=CC(=O)OCCCCCCOC(=O)C=C	inactive
O=C(O)c1cccc(C(=O)O)c1	inactive
C#CC(C)(CC)OC(=O)c1ccccc1C(=O)O (stereo not given)	inactive
Cc1cc(OCCOCC[N+](C)(C)Cc2ccccc2)ccc1C(C)(C)CC(C)(C)C	23.9 µM (active)
CCN(CC)CCOc1ccc(/C(=C(\Cl)c2ccccc2)c2ccccc2)cc1	39.7 µM (active) and inactive
CC(=O)O[C@]1(C(C)=O)CC[C@H]2[C@@H]3C[C@H](C)C4=CC(=O)CC[C@]4(C)[C@H]3CC[C@@]21C	inactive
Cc1ccc(S(=O)(=O)Oc2ccc(N=Nc3ccc(-c4ccc(N=Nc5c(O)ccc6cc(S(=O)(=O)O)cc(S(=O)(=O)O)c56)c(C)c4)cc3C)cc2)cc1	inactive
CCCCCCCCCCCCCC[P+](CCCC)(CCCC)CCCC	17.3 µM (active) and 21.9 µM (active)
CN(C)c1ccc2nc3ccc(=[N+](C)C)cc-3sc2c1	inactive
CCOc1ccc2c(c1)C(C)=CC(C)(C)N2	inactive
CCc1cc(C(C)(C)C)c(O)c(C(C)(C)C)c1	inactive
C=C(C)C1CC=C(C)C(OC(C)=O)C1 (stereo not given)	inactive
CC(C)(C)c1cc(C(C)(C)C)c(O)c(C(C)(C)C)c1	inactive
Clc1ccc2c(c1)C(N1CCNCC1)=Nc1ccccc1O2	inactive
